Activity calls are given as the source filed them.
Tests used:
[1] = binders of probe aFSTL3 on microarray, primary screen, stem cell growth factor project, biochemical, small-molecule microarray, fluorescence 635/667 (AID 1064); details: higher = more signal;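 further: measures binding of the biotinylated anti-FSTL3 antibody to printed compounds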
[2] = binders from COS7 lysate, DM2A8 probe, primary screen, torsin A project, cell lysate, small-molecule microarray, fluorescence 635/667 (AID 1065); details: higher = more signal, COS7 lysate expressing mutant human TOR1A
[3] = binders of probe aFGF2 on microarray, primary screen, stem cell growth factor project, biochemical, small-molecule microarray, fluorescence 635/667 (AID 1067); details: higher = more signal;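 further: measures binding of biotinylated aFGF2 protein to printed compounds on slides; z-score merges feature fluorescence and signal-to-noise across triplicate slides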
[4] = binders of probe aFGF10 on microarray, primary screen, stem cell growth factor project, biochemical, small-molecule microarray, fluorescence 635/667 (AID 1071); details: higher = more signal;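 further: score merges 667 nm spot intensity and signal to noise from triplicate slides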
[5] = biological target: Neurogenic locus notch homolog protein 2 (Homo sapiens) (UniProt Q04721); assay: Notch2 binders on small-molecule microarrays, primary screen, biochemical, small-molecule microarray, 635 nm fluorescence, stem cell growth factors (AID 1073); details: Notch2 binding, higher = more signal
Neurogenic locus notch homolog protein 2 (Homo sapiens), sequence (Q04721 whole entry, looked up, canonical isoform): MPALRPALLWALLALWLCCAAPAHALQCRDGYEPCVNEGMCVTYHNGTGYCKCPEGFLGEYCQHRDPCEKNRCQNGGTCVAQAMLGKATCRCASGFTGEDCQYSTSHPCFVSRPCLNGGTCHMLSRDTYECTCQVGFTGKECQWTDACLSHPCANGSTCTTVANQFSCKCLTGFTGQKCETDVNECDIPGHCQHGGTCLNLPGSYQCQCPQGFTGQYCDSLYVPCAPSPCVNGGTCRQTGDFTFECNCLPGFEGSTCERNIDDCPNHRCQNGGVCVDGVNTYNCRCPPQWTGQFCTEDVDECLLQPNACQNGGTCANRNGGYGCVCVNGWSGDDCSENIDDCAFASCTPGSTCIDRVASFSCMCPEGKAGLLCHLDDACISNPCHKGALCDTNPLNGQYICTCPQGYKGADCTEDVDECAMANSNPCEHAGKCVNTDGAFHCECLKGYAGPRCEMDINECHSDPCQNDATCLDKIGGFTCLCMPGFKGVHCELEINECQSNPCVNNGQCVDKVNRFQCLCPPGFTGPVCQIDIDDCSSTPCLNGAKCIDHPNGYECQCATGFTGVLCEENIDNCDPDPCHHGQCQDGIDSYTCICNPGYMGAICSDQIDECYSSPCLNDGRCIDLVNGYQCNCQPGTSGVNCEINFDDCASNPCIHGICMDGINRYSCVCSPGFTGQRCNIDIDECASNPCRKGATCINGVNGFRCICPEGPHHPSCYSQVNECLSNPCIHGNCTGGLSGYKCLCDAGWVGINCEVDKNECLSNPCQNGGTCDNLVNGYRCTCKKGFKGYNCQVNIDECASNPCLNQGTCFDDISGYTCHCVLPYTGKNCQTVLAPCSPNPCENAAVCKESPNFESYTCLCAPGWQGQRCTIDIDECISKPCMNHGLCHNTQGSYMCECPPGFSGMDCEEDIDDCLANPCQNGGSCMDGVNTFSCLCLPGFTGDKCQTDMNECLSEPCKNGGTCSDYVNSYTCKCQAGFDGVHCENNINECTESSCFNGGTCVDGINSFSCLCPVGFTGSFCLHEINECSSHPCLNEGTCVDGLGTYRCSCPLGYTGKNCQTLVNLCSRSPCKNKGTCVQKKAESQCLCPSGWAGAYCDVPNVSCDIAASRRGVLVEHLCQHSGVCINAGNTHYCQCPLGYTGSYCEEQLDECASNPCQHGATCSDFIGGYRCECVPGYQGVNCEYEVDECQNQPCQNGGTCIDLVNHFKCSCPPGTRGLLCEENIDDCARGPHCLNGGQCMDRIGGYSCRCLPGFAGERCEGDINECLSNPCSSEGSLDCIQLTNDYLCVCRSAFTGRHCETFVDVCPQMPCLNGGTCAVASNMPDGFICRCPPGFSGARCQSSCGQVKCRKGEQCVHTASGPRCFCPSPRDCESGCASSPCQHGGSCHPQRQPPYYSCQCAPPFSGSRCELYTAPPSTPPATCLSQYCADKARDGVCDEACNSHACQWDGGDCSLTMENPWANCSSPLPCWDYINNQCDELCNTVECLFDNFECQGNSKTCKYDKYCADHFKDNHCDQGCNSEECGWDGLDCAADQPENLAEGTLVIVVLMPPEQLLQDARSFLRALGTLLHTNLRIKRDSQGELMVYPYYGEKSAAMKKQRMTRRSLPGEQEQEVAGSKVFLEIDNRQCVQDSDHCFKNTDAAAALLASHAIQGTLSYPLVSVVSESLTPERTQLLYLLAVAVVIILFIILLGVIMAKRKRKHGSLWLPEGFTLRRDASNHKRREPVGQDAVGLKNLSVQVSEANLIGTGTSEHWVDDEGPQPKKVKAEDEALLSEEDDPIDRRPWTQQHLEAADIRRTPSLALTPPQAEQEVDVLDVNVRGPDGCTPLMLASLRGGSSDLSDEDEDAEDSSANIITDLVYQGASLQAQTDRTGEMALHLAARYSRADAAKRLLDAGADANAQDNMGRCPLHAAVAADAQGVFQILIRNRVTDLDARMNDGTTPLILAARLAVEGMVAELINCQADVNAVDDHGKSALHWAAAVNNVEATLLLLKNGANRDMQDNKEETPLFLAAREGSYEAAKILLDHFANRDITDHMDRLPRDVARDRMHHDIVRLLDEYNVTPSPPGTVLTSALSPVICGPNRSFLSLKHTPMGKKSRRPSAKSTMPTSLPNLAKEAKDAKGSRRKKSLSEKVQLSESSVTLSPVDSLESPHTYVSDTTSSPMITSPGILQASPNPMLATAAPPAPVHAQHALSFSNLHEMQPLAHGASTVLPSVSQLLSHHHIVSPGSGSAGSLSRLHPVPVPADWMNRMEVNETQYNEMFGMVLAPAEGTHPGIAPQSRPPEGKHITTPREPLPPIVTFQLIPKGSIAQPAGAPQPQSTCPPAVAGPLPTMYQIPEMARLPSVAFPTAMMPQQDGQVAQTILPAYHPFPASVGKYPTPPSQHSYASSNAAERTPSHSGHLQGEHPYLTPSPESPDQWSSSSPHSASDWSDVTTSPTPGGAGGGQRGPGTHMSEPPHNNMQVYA

[6] = biological target: Pro-neuregulin-1, membrane-bound isoform (Homo sapiens) (UniProt Q02297); assay: NRG1 binders on small-molecule microarrays, primary screen, psychiatric disease protein project, biochemical, small-molecule microarray, fluorescence 635/667 (AID 1075); details: NRG1 binding, 635 nm fluorescence, higher = more signal;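 further: score combines 667 nm spot fluorescence with signal to noise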
Pro-neuregulin-1, membrane-bound isoform (Homo sapiens), sequence (Q02297 whole entry, looked up, the tested form may be a part, canonical isoform): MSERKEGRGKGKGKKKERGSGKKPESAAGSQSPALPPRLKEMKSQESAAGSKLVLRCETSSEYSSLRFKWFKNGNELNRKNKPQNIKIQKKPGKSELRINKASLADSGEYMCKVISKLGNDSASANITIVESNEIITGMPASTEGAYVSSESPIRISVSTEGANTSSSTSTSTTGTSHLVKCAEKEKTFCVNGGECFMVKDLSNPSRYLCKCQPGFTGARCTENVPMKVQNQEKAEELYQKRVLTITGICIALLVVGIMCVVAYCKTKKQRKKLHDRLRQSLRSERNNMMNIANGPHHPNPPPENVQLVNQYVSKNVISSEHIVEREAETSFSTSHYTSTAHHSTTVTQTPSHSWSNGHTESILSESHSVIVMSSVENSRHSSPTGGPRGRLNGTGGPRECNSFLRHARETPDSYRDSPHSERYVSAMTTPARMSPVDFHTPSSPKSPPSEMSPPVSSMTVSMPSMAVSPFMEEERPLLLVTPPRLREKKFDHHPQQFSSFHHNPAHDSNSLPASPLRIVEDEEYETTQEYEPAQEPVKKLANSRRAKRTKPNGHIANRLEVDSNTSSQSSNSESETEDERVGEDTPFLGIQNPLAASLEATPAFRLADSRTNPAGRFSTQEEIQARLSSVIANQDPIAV

[7] = tested on: Neuregulin-1 EGF-like domain; assay: binders of neuregulin-1 EGF-like domain, primary screen, biochemical, small-molecule microarray, 635 nm fluorescence (AID 1081); details: small-molecule microarray binding, higher = more signal;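 further: binding of the protein to compounds printed on small-molecule microarray slides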
[8] = FRG1 promoter luciferase signal modulators, primary screen, FRG1 inhibition for FSHD, cell-based, C2C12 myotubes, firefly/Renilla luciferase, luminescence (AID 1084); details: higher = more signal, called active from +8 up or from −8 down
[9] = binders of probe aFST on microarray, primary screen, stem cell growth factor project, biochemical, small-molecule microarray, fluorescence 635/667 (AID 1086); details: higher = more signal;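 further: score merges 667 nm fluorescence with signal-to-noise of each printed compound spot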
[10] = binders of probe aHhip on microarray, primary screen, stem cell growth factor project, biochemical, small-molecule microarray, fluorescence 635/667 (AID 1087); details: higher = more signal;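 further: score merges spot fluorescence at 667nm with spot signal to noise ratio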

| SMILES | composite z-score [1] | composite z-score [2] | composite z-score [3] | composite z-score [4] | composite z-score [5] | composite z-score [6] | composite z-score [7] | z-score [8] | composite z-score [9] | composite z-score [10] |
| --- | --- | --- | --- | --- | --- | --- | --- | --- | --- | --- |
| CCC[C@@H]1C[C@@]1(CCC)[C@@H](NP(=O)(c1ccccc1)c1ccccc1)c1ccc(Cl)cc1 | 0.337 | -0.23 | 0.0368 | -0.387 | -0.615 | -0.23 | -0.414 | 1.8 (inactive) | -0.223 | 0.982 |
| NCCCCCNC(=O)[C@@H]1C[C@@H]2C(=O)N[C@@H](CCCCN)C(=O)N2[C@@H]1c1cccc(OCCO)c1 | 0.0523 | 0.329 | -0.0037 | -0.202 | -0.254 | 2.11 | 0.969 | -0.697 (inactive) | -0.413 | 0.0497 |
| COCCOC(=O)N1C(=O)[C@@]2(c3cc(C#Cc4ccc(OC)cc4)ccc31)[C@H](C(=O)N1CCCCCCC1)[C@H]1C(=O)O[C@H](c3ccccc3)[C@H](c3ccccc3)N1[C@@H]2c1ccc(O)cc1 | 2.75 | 0.294 | 0.125 | 0.479 | 0.565 | 0.114 | 1.13 | 1.09 (inactive) | 2.06 | 0.615 |
| COc1ccc([Si](C)(C)[C@@H]2[C@@H](CCO)O[C@]3(C(=O)N(Cc4cccc(N5C(=O)c6ccccc6Oc6ccccc65)c4)c4ccccc43)[C@H]2C)cc1 | 0.393 | 0.123 | -0.134 | -0.173 | -0.571 | 0.536 | 0.602 | 0.133 (inactive) | 0.0472 | -0.134 |
| CCOC(=O)C1=CC[C@@H](c2ccc([N+](=O)[O-])cc2)N(S(=O)(=O)c2ccc(C)cc2)[C@H]1c1ccccc1 | -0.298 | 0.491 | 0.052 | 0.628 | 1.55 | 0.525 | 1.4 | -2.02 (inactive) | 0.858 | 0.0695 |
| CC(C)(C)OC(=O)CC[C@]1(C(=O)O)N=C(c2ccc(OCCCO)cc2)O[C@H]1c1ccccc1 | -0.161 | -0.0254 | -0.0345 | 0.19 | 0.831 | 0.467 | 1.11 | 1.9 (inactive) | 0.292 | 1.28 |
| CC(C)CN1C(=O)[C@@]2(Cc3ccccc31)c1ccccc1C(=O)N(Cc1ccccc1C(F)(F)F)[C@H]2c1ccc(CO)cc1 | 0.0106 | -0.0077 | -0.167 | 0.2 | -0.202 | -0.84 | -1.12 | -1.04 (inactive) | 0.0594 | -0.374 |
| C=CCN1C(=O)[C@]2(CC=C)N=C(c3ccc(OCCCO)cc3)O[C@@H]2c2ccccc21 | 0.967 | 0.194 | 0.123 | 0.0547 | 1.05 | 1.03 | 1.26 | -1.86 (inactive) | 0.61 | 0.0327 |
| C[N+](C)(C)CCCC[C@@H]1NC(=O)[C@@H]2C[C@H](C(=O)O)[C@H](c3ccc(O)cc3)N2C1=O | 1.26 | -0.752 | -0.119 | -0.695 | -1.77 | -0.0673 | -0.118 | 0.0902 (inactive) | -0.639 | -0.137 |
| COCCOC(=O)N1C(=O)[C@@]2(c3cc(C#Cc4ccc(OC)cc4)ccc31)[C@H](C(=O)NC[C@H](O)c1ccccc1)[C@H]1C(=O)O[C@H](c3ccccc3)[C@H](c3ccccc3)N1[C@@H]2c1ccc(O)cc1 | -0.179 | 0.504 | 0.0086 | 0.589 | 1.37 | 0.566 | 1.23 | 0.427 (inactive) | 0.57 | 0.012 |
| COCCOC(=O)N1C(=O)[C@@]2(c3cc(C#CCC(C(=O)OC)C(=O)OC)ccc31)[C@H](c1ccc(OCCO)cc1)N1[C@H](c3ccccc3)[C@H](c3ccccc3)OC(=O)[C@H]1[C@@H]2C(=O)N1CCN(c2ncccn2)CC1 | -0.372 | 1.32 | -0.0431 | 0.905 | 1.25 | 1.64 | 1.14 | 0.977 (inactive) | 0.789 | 0.142 |
| Cc1ccc(S[C@]2(C(=O)NCCN3CCOCC3)CC(=O)N(Cc3ccccc3C(F)(F)F)[C@@H]2c2ccc(CO)cc2I)cc1 | 0.273 | -0.245 | -0.0876 | -0.36 | -0.103 | 2.09 | 1.23 | -0.883 (inactive) | -0.295 | -0.236 |
| Cc1ccc(S[C@]2(C(=O)NC3CC3)CC(=O)N(Cc3ccccc3Cl)[C@@H]2c2ccc(CO)cc2I)cc1 | 0.29 | 0.132 | -0.106 | 0.171 | 0.0538 | 1.72 | 1.24 | -2.19 (inactive) | -0.0129 | -0.123 |
| C[C@H]1ON(c2ccc(C(=O)OC(C)(C)C)cc2)[C@@H](c2ccc(O)cc2)[C@@H]1C(=O)N1C(=O)OC[C@@H]1c1ccccc1 | -0.565 | -0.156 | -0.117 | 0.686 | 1.42 | 0.464 | 1.15 | -0.308 (inactive) | 0.184 | -0.0022 |
| O=C(CS)NCCCCCCNC(=O)[C@@H]1C[C@@H]2C(=O)N3CCC[C@H]3C(=O)N2[C@@H]1c1cccc(OCCO)c1 | 0.145 | 0.804 | 0.109 | 0.256 | 0.407 | 1.28 | 0.911 | 1.05 (inactive) | -0.022 | -0.0645 |
| COCCOC(=O)N1C(=O)[C@@]2(c3ccccc31)[C@H](c1ccc(OCCO)cc1)N1[C@H](c3ccccc3)[C@H](c3ccccc3)OC(=O)[C@H]1[C@@H]2C(=O)Nc1nc2ccccc2s1 | -0.436 | -0.504 | -0.0848 | 0.26 | 0.829 | 1.07 | 1.25 | -0.567 (inactive) | 0.439 | 0.154 |

Source: PubChem BioAssay
